# Screening data from PubChem BioAssay.
# Rows were chosen to be rich in hits. Some 3.5% of all compounds tested hit in one or more screens of this group.
# FBW7 activator – activators of human E3 ligase FBW7; normalized activity (activation), % at 26.1 µM; AID 1259310; Q969H0; AlphaScreen FBW7–phospho-cyclin E peptide binding, activator screen; actives 0.13% (n = 650,000); in the data active = normalized activity above about 1.9%;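 also: purified mutant Fbw7 with reduced substrate affinity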
# TEAD-YAP block – TEAD-YAP interaction inhibition | HEK-TIYL cells, TEAD-Gal4/YAP UAS-luciferase luminescence | inhibition, % at 9.12 µM | actives 1.4% (n = 640,000) | AID 1259422; in the data active = inhibition above about 32%
# GPR151 ag – activates the human receptor GPR151; Q8TDV0; PathHunter beta-arrestin GPR151 cells, luminescence; activation, % at 11.2 µM; actives 1% (n = 650,000); AID 1508602; in the data active = activation above about 4.9%
# MITF inh – human MITF inhibition, primary screen; O75030; actives 0.91% (n = 650,000); AlphaScreen MITF homodimerization, bead proximity signal; inhibition, % at 2.6 µM; in the data active = inhibition above about 50%
# Target sequence (O75030 whole entry, looked up): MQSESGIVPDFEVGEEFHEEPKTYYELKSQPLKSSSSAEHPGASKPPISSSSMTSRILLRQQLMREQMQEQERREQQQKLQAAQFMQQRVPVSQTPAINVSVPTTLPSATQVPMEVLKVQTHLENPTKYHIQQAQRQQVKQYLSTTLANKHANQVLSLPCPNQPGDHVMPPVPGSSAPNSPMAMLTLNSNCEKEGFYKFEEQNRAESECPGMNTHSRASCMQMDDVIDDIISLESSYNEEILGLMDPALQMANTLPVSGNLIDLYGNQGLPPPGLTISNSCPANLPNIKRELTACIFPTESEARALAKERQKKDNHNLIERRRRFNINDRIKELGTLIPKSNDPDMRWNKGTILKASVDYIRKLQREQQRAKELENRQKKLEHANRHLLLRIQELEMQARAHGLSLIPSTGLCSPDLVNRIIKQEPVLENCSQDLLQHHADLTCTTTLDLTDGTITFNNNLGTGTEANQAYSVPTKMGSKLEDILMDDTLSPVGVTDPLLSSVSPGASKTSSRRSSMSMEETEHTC
# Hits are given with their value; 0 = inactive.
SMILES,FBW7 activator,TEAD-YAP block,GPR151 ag,MITF inh
Cc1cccc(NC(=O)C2CCCN(S(=O)(=O)c3ccc4c(c3)oc(=O)n4C)C2)n1 (stereo unspecified),0,34,0,0
CCOc1ccc(NC(=O)CSc2nc3ccccc3c(=O)n2NC(=O)c2ccccc2)cc1,0,0,0,0
COc1ccc(/C=C2\C(=O)Nc3ccc(Br)cc32)c(OC)c1OC,0,53,0,0
OCCC1CCCCN1c1ccnc2c(-c3ccc(O)cc3)cnn12 (stereo unspecified),0,93,0,0
COc1ccc(-c2nc(NCCCN3CCCC3=O)c3ncn(-c4ccsc4)c3n2)cc1,0,58,0,0
COc1ccc(C2=CC(c3cccc(C)c3)n3ncnc3N2)cc1 (stereo unspecified),0,46,0,0
COC(=O)c1c(N)sc(C(=O)Nc2ccc(C)cc2C)c1C,0,75.7,0,0
CC(C)n1nccc1-c1nnc(NC(=O)C(C)(C)Oc2ccc(Cl)cc2)o1,0,37,0,0
COCCCNCCOCCOc1ccc(Cl)cc1C(C)(C)C,0,0,0,0
Oc1ccc(-c2cn3c(n2)SCC3)cc1O,0,0,0,65
C/C(=N\Nc1nc2ccccc2[nH]1)c1ccccc1Cl,0,0,0,0
COc1ccc2c(c1)-c1c(ssc1=S)C(C)(C)N2C(=O)CSc1nnc(C)s1,0,34,0,0
COCCNCCCOc1c(Cl)cc(C)cc1Br,0,0,0,0
CCOC(=O)c1c(-c2ccc(OC)cc2)oc2ccc(OC(=O)c3ccccc3C)cc12,0,0,0,0
COCCNc1c(-c2ccc(N)cc2)nc2cc(C)ccn12,0,0,0,0
O=[N+]([O-])c1ccccc1/C=C/CN1CCCC1CO (stereo unspecified),0,0,0,0
CN1CCN(c2ncn(-c3ccc(Nc4nccc(-c5cc(C#N)cc(N6CCCC(O)C6)c5)n4)cc3)n2)CC1 (stereo unspecified),0,62,0,0
COc1cc(SC)ccc1C(=O)N1CCN(c2ccccc2OC)CC1,0,56,0,0
CCc1ccc2c(c1)[C@H]1OCC[C@H]1[C@@H](c1cccs1)N2,0,47,0,0
COc1ccc(NS(=O)(=O)c2ccc3ccccc3c2)c2ncccc12,0,0,0,0
N#C/C(=C/c1ccccc1)c1nn(-c2ccccc2)c(N)c1C#N,0,0,0,0
Cc1ccc2c(c1)NC(=O)c1cc(NC(=O)c3ccccc3Br)ccc1O2,0,43.9,0,0
COc1ccc(N2C(N)=C(C#N)C(c3ccsc3)C3=C2CCCC3=O)c(OC)c1 (stereo unspecified),0,0,0,0
Brc1cccc(/C=N/Nc2ncnc3nc[nH]c23)c1,0,57.2,0,0
Cc1ccc(CCn2c(C)c(C)c3ccccc32)cn1,0,0,0,0
SMILES,FBW7 activator,TEAD-YAP block,GPR151 ag,MITF inh
Cc1c(C(=O)Nc2ccccc2N2CCCC2)cccc1[N+](=O)[O-],0,0,0,0
CC1(C)[C@H]2CC=C(CN3CCOc4ccc(CN5CCC(O)CC5)cc4C3)[C@@H]1C2,0,0,0,0
O=C1N[C@@H](COCc2ccccc2)C(=O)N2CCN(C(=O)c3ccc4ccccc4c3)C[C@H]12,0,0,0,0
CCOCc1cc(CN2CCN(c3ccccc3)CC2)c(O)c2ncccc12,0,58.9,0,95.3
O=C1C2CC=CCC2C(=O)N1CC(=O)N(Cc1ccccc1)C1CCS(=O)(=O)C1 (stereo unspecified),0,0,0,0
Cc1cnc(Nc2ccc(-n3cnc(N4CCOCC4)n3)cc2)cc1Nc1ccccc1C(N)=O,0,82,0,0
CCOC(=O)N1CCN(C(=O)CSc2nnc(-c3c[nH]c4ccccc34)n2CC)CC1,0,35.8,0,0
Cc1cc(NCCN2CCOCC2)nc(Nc2ccc(N3CCOCC3)cc2)n1,0,0,0,0
O=C(c1cc(S(=O)(=O)N2CCCC2)ccc1F)N1CCOCC1,0,0,0,0
CCOc1ccc2ccccc2c1/C=C1\SC(c2ccc(C)cc2)=NC1=O,0,0,0,0
CN1CCN(Cc2cc(Cl)c(O)c3ncccc23)CC1,0,90.2,0,97.9
O=[N+]([O-])c1ccc(N2CCN(Cc3ccccc3[N+](=O)[O-])CC2)cc1,0,0,0,0
OC1CCC(Nc2nc(Nc3ccc(N4CCOCC4)cc3)c3ncn(-c4ccccc4)c3n2)CC1 (stereo unspecified),0,38,0,0
Cc1cnc(Nc2ccncc2)nc1Nc1ccc(N2CCOCC2)cc1,0,40,0,0
O=C(C1CC1)N(Cc1ccco1)c1nc2ccccc2s1,0,0,0,0
CCCNc1nc(-c2c(C)nn(C)c2C)nc2c1ncn2-c1ccsc1,0,0,0,0
COc1ccc(-n2nc([N+](=O)[O-])c(=Nc3ccccc3)n2O)cc1,0,54,0,0
CCCC(=O)Nc1ccccc1-c1nc2cc3ccccc3cc2[nH]c1=O,0,55,0,0
CN=c1scc(-c2ccc(C)c(C)c2)n1/N=C/c1ccc(O)c(O)c1O,0,70,0,0
COCCCNC(=O)/C(C#N)=C/c1ccc(-c2ccc(Cl)c(Cl)c2)o1,0,0,0,0
Cc1cc(=O)oc2cc(OCC(=O)N3CCCc4ccccc43)c([N+](=O)[O-])cc12,0,0,0,0
Oc1cccc(-c2nc3ccccc3s2)c1,0,92.1,0,0
Cc1ccc2c(c1)-c1c(ssc1=S)C(C)(C)N2C(=O)c1ccncc1,0,55,0,0
COc1ccc(-c2cc(C(=O)NCCC3=CCCCC3)c3ccccc3n2)cc1,0,0,0,0
O=[N+]([O-])c1cc2c(cc1C=Nc1cccc(CO)c1)OCO2,0,0,0,0
SMILES,FBW7 activator,TEAD-YAP block,GPR151 ag,MITF inh
Cc1cc2nc(-c3cccnc3SCC(=O)NCc3ccco3)[nH]c2cc1C,0,37,0,0
CC(=O)OCCNc1cc(N2CCCCC2)c2noc3c2c1C(=O)c1ccccc1-3,0,0,0,57.0
O=C(NC1CCCC1)c1cc(-c2ccc(O)cc2)on1,0,39.7,0,0
CCN1C(=O)C(O)(CC(=O)c2ccc(I)cc2)c2ccccc21 (stereo unspecified),0,0,0,0
OCCn1c(Cc2ccccc2)nc2ccccc21,0,98,0,0
CCOC(=O)c1[nH]c(C)c(CNC2CCCCC2)c1C,0,0,0,0
COc1ccc(C2Nc3ccccc3C(=O)N2c2ccc3ccccc3c2)cc1 (stereo unspecified),0,64.4,0,0
CC(C)n1cnc2c(NCc3nc4ccccc4[nH]3)nc(Nc3ncccn3)nc21,0,66,0,0
CCCOC(=O)C1=C(C)NC(=O)NC1c1ccc(OCCC)cc1 (stereo unspecified),0,43,0,0
CC(C)C(=O)NC(c1cccc([N+](=O)[O-])c1)c1ccc2cccnc2c1O (stereo unspecified),0,73,0,54
COc1ccc(C(c2ccc3cccnc3c2O)N2CCCC2)cc1 (stereo unspecified),0,83.8,0,0
CCCS(=O)(=O)N1CCN(CC2CC=CCC2)CC1 (stereo unspecified),0,0,0,0
